“And” between values parts separate entries of the source, which are not always exact repeats. Equal entries are not always repeated. Inconclusive results are not listed. Where a call stands in place of a potency, no number is given. Where a structure was tested more than once in an assay, its records may differ in their call. The source made the active and inactive calls. Calls come from the whole dose curve; as a rule, active = well fitted inhibition curve with a large enough effect; inconclusive = small, poorly fitted or top-dose-only effect; inactive = flat fitted curve, though single readings scatter.
The compounds below were run against Phospholipid hydroperoxide glutathione peroxidase GPX4 (Homo sapiens) (UniProt P36969) (assay: Primary qHTS Assay for Inhibitors of Recombinant Selenoprotein Glutathione Peroxidase 4 (GPX4) (AID 1845192; note: nearly all actives have a fitted effect of over 65% in size)). Details: recombinant GPX4, GR-coupled NADPH fluorescence, 15 min; series mostly up to 50 µM; activity change, negative = inhibition: at the top concentration.
Sequence of Phospholipid hydroperoxide glutathione peroxidase GPX4 (Homo sapiens) (P36969 whole entry, looked up): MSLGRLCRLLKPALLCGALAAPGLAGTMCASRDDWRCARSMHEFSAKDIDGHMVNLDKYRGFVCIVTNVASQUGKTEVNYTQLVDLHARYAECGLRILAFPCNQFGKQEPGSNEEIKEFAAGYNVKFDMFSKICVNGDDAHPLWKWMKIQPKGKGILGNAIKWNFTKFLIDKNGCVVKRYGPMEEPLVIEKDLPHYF
Outline: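 GR-coupled assay: recombinant GPX4 preincubated 30 min with compound at room temperature; final 200 nM GPX4, 1 mM GSH, 0.5 mM cumene hydroperoxide, 0.5 mM NADPH, 100 nM GR, 0.01% BSA, pH 7.5 Tris. NADPH fluorescence (340/450 nm) read at 0 and 15 min.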
In the case of CC[N+](CC)(CC)CCOc1cccc(OCC[N+](CC)(CC)CC)c1OCC[N+](CC)(CC)CC, the Potency is reported as “inactive”.
In the case of Clc1ccc2nsnc2c1NC1=NCCN1, the Potency is reported as “inactive”.
With CC12CC3CC(C)(C1)CC(N)(C3)C2 the Potency was “inactive”.
For COc1ccc(CCN(C)CCCC(C#N)(c2ccc(OC)c(OC)c2)C(C)C)cc1OC (stereo not drawn), the Potency was “inactive”.
For Cc1cc(C(C)(C)C)cc(C)c1CC1=NCCN1, the Potency was “inactive”.
Clc1ccccc1C(c1ccccc1)(c1ccccc1)n1ccnc1 was tested, and the Potency was “inactive”.
In the case of COC(=O)Nc1nc2ccc(C(=O)c3cccs3)cc2[nH]1, the Potency is reported as “inactive”.
With CC(COc1ccccc1)N(CCCl)Cc1ccccc1 (stereo not drawn) the Potency was “inactive”.
For Clc1ccc(C(c2ccccc2Cl)C(Cl)Cl)cc1 (stereo not drawn), the Potency was “inactive”.
With Cc1cnc(C(=O)NCCc2ccc(S(=O)(=O)NC(=O)NC3CCCCC3)cc2)cn1 the Potency was “inactive”.
With CC(C)NCC(O)c1ccc(O)c(O)c1 (stereo not drawn) the Potency was “inactive”.
CC(C)C(=O)Nc1ccc([N+](=O)[O-])c(C(F)(F)F)c1 was tested, and the Potency was “inactive”.
CCOC(=O)Nc1ccc(NCc2ccc(F)cc2)nc1N was tested, and the Potency was “inactive”.
O=C(c1ccc(OCCN2CCCCC2)cc1)c1c(-c2ccc(O)cc2)sc2cc(O)ccc12 was tested, and the Potency was “inactive”.
With CN(Cc1cnc2nc(N)nc(N)c2n1)c1ccc(C(=O)N[C@@H](CCC(=O)O)C(=O)O)cc1 the “activity change, negative = inhibition” value was -7.88% (inactive).
In the case of Cc1ccccc1N1C(=O)c2cc(S(N)(=O)=O)c(Cl)cc2NC1C (stereo not drawn), the Potency is reported as “inactive”.
C[C@@H]1CC(=O)NN=C1c1ccc(NN=C(C#N)C#N)cc1 was tested, and the “activity change, negative = inhibition” value was -11.8% (inactive).
With Cn1c(=O)c2[nH]cnc2n(C)c1=O the Potency was “inactive”.
For COc1ccc2[nH]cc(CCNC(C)=O)c2c1, the Potency was “inactive”.
For COc1ccc2c(c1)c(CC(=O)O)c(C)n2C(=O)c1ccc(Cl)cc1, the Potency was “inactive”.
For CN1CCN(CCCN2c3ccccc3Sc3ccc(Cl)cc32)CC1, the Potency was “inactive”.
In the case of COc1cc2nc(N3CCN(C(=O)c4ccco4)CC3)nc(N)c2cc1OC, the “activity change, negative = inhibition” value is reported as -14.8% [at 27.8 µM] (inactive).
For CS(=O)(=O)CCNCc1ccc(-c2ccc3ncnc(Nc4ccc(OCc5cccc(F)c5)c(Cl)c4)c3c2)o1, the Potency was “inactive”.
For O=c1c(-c2ccc(O)cc2)coc2cc(O)cc(O)c12, the Potency was “inactive”.
C[C@](N)(Cc1ccc(O)c(O)c1)C(=O)O was tested, and the Potency was “inactive and 14.3 µM (active)”.
For O=C(C1CCCCC1)N1CC(=O)N2CCc3ccccc3C2C1 (stereo not drawn), the Potency was “inactive”.
For NCCS(=O)(=O)O, the Potency was “inactive”.
For Cn1cnc2c1c(=O)[nH]c(=O)n2C, the Potency was “inactive”.
In the case of NCCc1cnc[nH]1, the Potency is reported as “inactive”.
In the case of NCCCCCC(=O)O, the Potency is reported as “inactive”.
With CC1(CN2CCC(n3c(=O)[nH]c4ccccc43)CC2)OCc2ccccc2-n2cccc21 (stereo not drawn) the “activity change, negative = inhibition” value was -13.6% (inactive).
For CCC1(c2ccccc2)C(=O)NCNC1=O, the Potency was “inactive”.
CN(C)CCOC(c1ccccc1)c1ccccc1 was tested, and the Potency was “inactive”.

From PubChem BioAssay (NCATS)
Potency is the fitted concentration of half-maximal effect.
